For test [1], the system named is HaCat. The experiment in a line: Cytotoxic Profiling of Annotated Libraries Using Quantitative High-Throughput Screening (AID 1296008). Further: potency means the concentration at half of the fitted maximal effect. On max response: on the % scale 0 is the no-effect control and ±100 the full control effect. Conditions: Five cell lines viability, CellTiter-Glo ATP luminescence, 48-72 h; max response: stronger effect = lower value. The method, boiled down: (§1)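 Cytotoxicity was measured as CellTiter-Glo ATP luminescence, read after 10 min at room temperature. Compound treatment of the cells lasted 48 or 72 hr at 37 degrees Celsius in a qHTS format.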
In general terms: In ATP-based viability assays light output follows the ATP content of the culture.

For the next test, the system named is KB-3-1. Described as above. Conditions: Five cell lines viability, CellTiter-Glo ATP luminescence, 48-72 h; max response: stronger effect = lower value. A digest of the protocol:
as §1

For test [2], the system named is HACAT. The experiment in a line: qHTS assay to identify novel small-molecules to repurpose for Merkel cell carcinoma treatment (AID 1296009). Conditions: MCC and control cell lines, CellTiter-Glo viability, 72 h; at 44.8 µM (top of the series) unless noted. A digest of the protocol:
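Cell viability, measured as CellTiter-Glo luminescence, was normalized between DMSO and no-cell wells. The cells had been exposed to 8- or 11-point compound dilutions for 72 hr at 37 degree celsius.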
For orientation: qHTS replaces the single test concentration by a dilution series.

Another test relates to NIH3T3. In words: Cytotoxic Profiling of Annotated Libraries Using Quantitative High-Throughput Screening (AID 1296008). Further: potency means the concentration at half of the fitted maximal effect. On max response: on the % scale 0 is the no-effect control and ±100 the full control effect. The following applies: Five cell lines viability, CellTiter-Glo ATP luminescence, 48-72 h; max response: stronger effect = lower value. The method, boiled down:
as §1

Drawing on PubChem BioAssay (NCATS), this text covers outcome, max response and Potency for 24 compounds.

Inconclusive results are not listed. Unmarked numbers belong to inactive results. The source made the active and inactive calls. The call rests on the fitted dose curve; in most records, active means well fitted inhibition curve with a large enough effect; inconclusive means small, poorly fitted or top-dose-only effect; inactive means flat fitted curve, though single readings scatter.
Further: nearly all actives have a fitted effect of over 60% in size.

On to `C=C1C(=O)O[C@@H]2/C=C(\C)CC/C=C(\C)CC[C@@H]12`, for which the compound was called inactive in the test with HaCat [1] and in the test on HACAT [2]. For the same compound, the max response in the test on KB-3-1 was -12.1%.
In the case of `CC(CCC1(O)OC2CC3C4CC=C5C[C@@H](O[C@@H]6O[C@H](CO)[C@@H](O[C@@H]7O[C@@H](C)[C@H](O)[C@@H](O)[C@H]7O)[C@H](O)[C@H]6O[C@@H]6O[C@@H](C)[C@H](O)[C@@H](O)[C@H]6O)CC[C@]5(C)C4CC[C@]3(C)[C@@]2(O)[C@@H]1C)CO[C@@H]1O[C@H](CO)[C@@H](O)[C@H](O)[C@H]1O` (stereo partly drawn), the call in the test on HaCat [1] and with KB-3-1 was inactive. In addition, the max response in the test on NIH3T3 is 4.51%. For the same compound, the outcome in the test with HACAT [2] was “inactive [at 9.27 µM]”.
`C[C@@H]1O[C@@H](O[C@H]2[C@@H]3C=CO[C@@H](O[C@@H]4O[C@H](CO)[C@@H](O)[C@H](O)[C@H]4O)[C@@H]3[C@@]3(CO)O[C@@H]23)[C@H](O)[C@H](OC(=O)/C=C/c2ccccc2)[C@H]1O`: the compound was classed as inactive in the test with HaCat [1] and in the test on KB-3-1. Also, the outcome in the test on HACAT [2] is “inactive [at 17.4 µM]”.
With `O=C(CCl)Nc1cccc(NC2=NS(=O)(=O)c3ccccc32)c1`, the compound was classed as inactive with HaCat [1] and in the test with HACAT [2]. In addition, the Potency in the test on KB-3-1 is 14.6 µM (active).
For the compound `O=C(Nc1ccc2[nH]c(=O)oc2c1)C(=O)N1CCC(Cc2ccc(F)cc2)CC1`, the max response with HaCat [1] was 4.96%; with NIH3T3, -23.6%.
As to `C=C1CC[C@@H](O)[C@]2(C)C[C@H]3OC(=O)C(=C)[C@H]3CC12` (stereo partly drawn), the result with HaCat [1] and in the test with HACAT [2] was inactive. Further, in the test on KB-3-1, the max response is 1.13%.
Take `C=C(C)C(=O)O[C@H]1/C(C=O)=C\CC/C(CO)=C/[C@H]2OC(=O)C(=C)[C@@H]2[C@@H]1OC`: the call in the test on HaCat [1] and in the test with HACAT [2] was inactive. For the same compound, the max response in the test on KB-3-1 was 9.81%.
In the case of `C=CC(=O)N1CCCN(c2cc(NCCC(=O)O)nc(-c3ccccn3)n2)CC1`, the compound was classed as inactive in the test on HaCat [1] and with HACAT [2]. In addition, the max response in the test on KB-3-1 was -3.55%; in the test with NIH3T3 it was -29.3%.
In the case of `OC(CC1c2ccccc2-c2cncn21)C1CCCCC1` (stereo not drawn), the figures for the max response in the test on HaCat [1] and with NIH3T3 were -2.64% and -17.5%, respectively.
As for `CCOc1ccc(S(=O)(=O)N2CCCCCC2)c2ccccc12`, the compound was called inactive with HaCat [1], with NIH3T3 and with HACAT [2]. Further, the max response in the test with KB-3-1 is -18.9%.
On to `CC12CCC(OC3OC(CO)C(O)C(O)C3OC3OC(CO)C(O)C(O)C3O)CC1CCC1C2CCC2(C)/C(=C3/COC(=O)C3)CCC12O` (stereo not drawn), for which the figures for the max response in the test with HaCat [1] and with NIH3T3 were -19.3% and -1.69%, respectively.
As to `C=CCc1ccc(OC(C)Cc2ccc(OC)c(OC)c2)c(OC)c1` (stereo not drawn), the outcome in the test on HaCat [1] and with HACAT [2] was inactive. For the same compound, the values for the max response in the test on KB-3-1 and with NIH3T3 were -25.6% and -6.99%, respectively.
On to `S=C(c1ccc(-c2ccc(Cl)c(Cl)c2)o1)N1CCCCC1`, for which the call in the test with HaCat [1] and in the test with HACAT [2] was inactive. Also, the max response with KB-3-1 was 6.89%; in the test on NIH3T3 it was 2.68%.
Consider `Cc1nc(C#Cc2ccnc(Cl)c2)c(C)n1-c1ccc(OC(F)(F)F)cc1`, for which the compound was called inactive in the test with HaCat [1] and with HACAT [2]. In addition, the max response in the test on KB-3-1 was -15.3%; in the test with NIH3T3, -27.8%.
`COc1ccc(-c2csc(NC(=O)[C@H]3CCCCN3S(=O)(=O)c3ccc(C)cc3)n2)cc1`: the result in the test with HaCat [1] and in the test on HACAT [2] was inactive. In addition, the max response with KB-3-1 is -25.1%.
Consider `C#CCNCc1cc2cc(OCc3ccccc3)ccc2[nH]1`, for which the max response with HaCat [1] was -12.3%; in the test with NIH3T3 it was -24.7%.
Regarding `COc1ccc(-c2ccccc2)cc1NS(=O)(=O)c1cc(Cl)cc(Cl)c1O`, the call in the test with HaCat [1] was inactive. In the test with KB-3-1, the max response is 4.02%. Also, in the test with HACAT [2], the outcome was “inactive [at 17.4 µM]”.
Take `CC1(C)CC[C@]2(C(=O)O[C@@H]3O[C@H](CO)[C@@H](O)[C@H](O)[C@H]3O)CC[C@]3(C)C(=CCC4[C@@]5(C)CC[C@H](O[C@@H]6O[C@H](C(=O)O)[C@H](O)[C@H](O)[C@H]6O)C(C)(C)C5CC[C@]43C)[C@@H]2C1` (stereo partly drawn): the outcome in the test with HaCat [1] and in the test with KB-3-1 was inactive. The max response in the test with NIH3T3 is -2.05%. Also, the outcome with HACAT [2] is “inactive [at 17.4 µM]”.
Consider `COc1ccc(C#Cc2ccc(C(=O)N3CCC[C@@H](CO)C3)cc2)cc1`, for which the max response with HaCat [1] is 1.97%; in the test with NIH3T3, -25.7%.
For `C=CC(=O)Nc1cc(-n2c(=O)ccc3cnc4ccc(-c5ccc(NS(C)(=O)=O)cc5)cc4c32)ccc1C` the same measures were -9.43% and -11.5%.
For `O=C(C1CCCCC1)N(CCN1CCN(c2ccccc2O)CC1)c1ccccn1`, the result in the test on HaCat [1] and in the test with HACAT [2] was inactive. In addition, in the test on KB-3-1, the max response was -15.9%.
Consider `Cc1ccnc(NC(=O)C(C)c2cccc(C(=O)c3ccccc3)c2)c1` (stereo not drawn), for which the compound was classed as inactive in the test on HaCat [1] and with HACAT [2]. The max response in the test on KB-3-1 was -17.5%; in the test on NIH3T3 it was -5.36%.
Turning to `O=c1nc(-c2ccccn2)sc2ccccc12`, the result in the test on HaCat [1] and in the test with HACAT [2] was inactive. The max response with KB-3-1 is 3.79%.
Consider `CCOC(=O)N1CCC(CN(Cc2ccc(Cl)cc2)Cc2ccc([N+](=O)[O-])s2)C1` (stereo not drawn), for which the max response was -2.73% in the test with HaCat [1] and -3.24% in the test with NIH3T3.
